Test results published in the supplement of paper PMC6555819.

Tests used:
Experiment in all cases: PBM binding z-score (relative to random genomic background probes); higher = stronger binding; sequences stand for … in GC…GCGATTGACAGCGTAGAATGAAGG
[1] = test system: FXR:RXRa (NR concentration 270 nM, RXRa partner concentration 90 nM)
In short: (§1)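 Binding buffer was PBS pH 7.4 with 2% milk, 0.02% Triton X-100, 1 mM DTT, 0.2 mg/mL BSA and 0.4 mg/ml salmon testes DNA. In it, ligand-free nuclear receptor dimers were incubated 1 h on custom Agilent 4×180K protein-binding microarrays carrying double-stranded probes. Antibodies against each partner (one per run) detected binding, and z-scores were calculated against random background probes after regression normalization of scanned fluorescence.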

[2] = test system: LXRa:RXRa (NR concentration 270 nM, RXRa partner concentration 90 nM)
In short: as §1

[3] = test system: LXRa homodimer (NR concentration 270 nM)
In short: as §1

[4] = test system: LXRb:RXRa (NR concentration 270 nM, RXRa partner concentration 90 nM)
In short: as §1

[5] = test system: LXRb homodimer (NR concentration 270 nM)
In short: as §1

[6] = test system: PPARa:RXRa (NR concentration 270 nM, RXRa partner concentration 90 nM)
In short: as §1

[7] = test system: PPARg:RXRa (NR concentration 180 nM, RXRa partner concentration 90 nM)
In short: as §1

[8] = test system: PPARg:RXRa 270nM:90nM, anti-RXR (NR concentration 270 nM, RXRa partner concentration 90 nM)
In short: as §1

[9] = test system: PPARg:RXRa 30nM:10nM, anti-RXR (NR concentration 30 nM, RXRa partner concentration 10 nM)
In short: as §1

[10] = test system: PPARg:RXRa 90nM:30nM, anti-RXR (NR concentration 90 nM, RXRa partner concentration 30 nM)
In short: as §1

Sequence	PBM binding z-score [1]	PBM binding z-score [2]	PBM binding z-score [3]	PBM binding z-score [4]	PBM binding z-score [5]	PBM binding z-score [6]	PBM binding z-score [7]	PBM binding z-score [8]	PBM binding z-score [9]	PBM binding z-score [10]
CGTCCAAGGTCCAGGTCAGTGAAAGAGACTCGAA	0.579	0.595	0.0341	0.462	-0.914	1.17	0.0886	0.162	-0.651	-0.258
TCTCGGAAGACACGAAGGTCAGAGCTTTCCAGAG	0.883	0.652	-0.454	0.74	-0.988	1.79	0.356	1.57	2.55	1.71
TCATATAGGTAAAACAGGTGAAAGTCGGCATCTA	1.42	1.1	0.257	1.01	0.235	1.82	1.12	2.64	4.06	3.67
CTAACAAGGTGAACAAGGTCGTTGATTACTATTC	1.46	1.2	0.00841	1.71	-0.084	2.7	1.75	1.73	0.38	1.18
TGTCAAAGTTCAAAGGTAACGAAAGTATCCACAC	7.51	6.49	4.27	5.02	1.67	6.08	9.12	7.76	6.04	7.45
TCTTGTAGATCAGCAGGTTAAGACAGCTGGCCAA	0.409	0.423	-0.459	0.114	-0.579	0.79	-0.112	1.46	2.57	2.02
CCTGCTAGGTCAATGGTCCGCTAAAGCAGCTCGC	2.77	2.19	-0.135	1.19	-0.102	2.6	2.12	2.94	0.46	1.87
CGAACTAGGTCAGAACAGGACAGTGACGGATGAT	1.23	0.594	-0.065	0.276	-0.492	2.87	5.01	4.26	1.69	3.39
TCGAGTAGGTCACCAATGGGGCATTCAGCTTTCT	3.29	3.16	-0.128	2.79	-0.57	4.45	5.85	5.14	2.8	4.74
ATCTCTAGGTAAAACTCAGTTCAGTGAAGAACGC	0.591	0.776	0.947	0.542	1.02	0.518	0.101	0.473	0.403	0.618
TTACCAACGTGAGCTGAGGTCGTTGATCCAACTC	0.516	0.0402	-0.0796	0.169	-0.442	0.553	-0.116	-0.131	0.0496	-0.0803
TCTATTTGTTGATTAGGGCAACCGAAACAGCGGA	0.7	0.785	0.435	0.575	1.08	0.93	0.259	2.04	3.98	2.81
TTACCAAGGTGAAAGTTCGTTGATGCACGCCTTG	1.93	1.83	0.114	1.35	-0.561	4.14	6.03	6.53	4.84	6.63
TCGAGTAAGTTAGGGGCATTCAGAATGGCGTCGA	0.474	0.581	-0.298	0.52	-1.13	0.686	-0.191	0.338	1.03	0.613
CCGGCTGGGGCAAGGTTACCATAACGCACAGCCA	0.218	0.386	-0.338	0.353	-1.36	1.09	1.04	0.822	-0.299	0.627
CGAACTAGGTCATTGAGAGGACAGTGAATAGTAA	3.94	2.78	0.422	1.87	-0.333	4.37	7.29	5.99	3.89	5.45
TAGCCTAGGTCATTCAGGGGCCAGTGTAGAAAGC	4.78	3.98	0.7	3.06	1.08	3.66	1.53	2.43	0.00175	1.14
CAAAGTAGGTCAAAGGTCAAAGTCGAGCCAACCA	8.51	7.21	5.79	7.26	3.36	7.84	14.1	11.4	14.4	13.2
ATATGTAGGTTATTGGGTCATTCAGTTTGCGCAT	2.82	3.05	2.1	2.62	1.34	5.16	8.04	6.41	3.93	5.9
CGTCCAAGGTCAGAGAGGTCAGTAAATGCCGAGT	5.8	4.99	3.02	4.55	0.428	4.81	3.48	4.16	1.04	2.7
CTCGAAAGGTCGTGCTCAGGTGAATATACCAAAC	5.33	4.19	0.375	3.82	0.534	5.05	2.81	3.84	1.1	2.6
CCTTCTAGGTCATGGTCAGCTAATCTACAGTATG	3.87	2.77	0.676	2.12	0.355	4.37	5.63	5.39	2.57	4.28
ATACCAAGGTGATCGTGAGGTCGATGATACTAAC	1.46	0.961	0.482	0.993	-0.149	1.34	0.934	0.585	0.169	0.24
ACTATTAGTTGGGACGAGGGCAACCGATAGGTTG	0.251	0.126	-0.235	0.0169	0.305	0.354	0.695	0.305	0.0129	0.225
